# Results from the supplement of paper PMC8728848.
# Only a selection was taken, and the strongest signals are over-represented in it overall.
# B1: ECL (Erythrina cristagalli), Q6YD91 (protein)
# chain: VETISFSFSEFEPGNNDLTLQGAAIITQSGVLQLTKINQNGMPAWDSTGRTLYTKPVHIWDMTTGTVASFETRFSFSIEQPYTRPLPADGLVFFMGPTKSKPAQGYGYLGVFNNSKQDNSYQTLAVEFDTFSNPWDPPQVPHIGIDVNSIRSIKTQPFQLDNGQVANVVIKYDASSKILLAVLVYPSSGAIYTIAEIVDVKQVLPEWVDVGLSGATGAQRDAAETHDVYSWSFHASLPETND
# What was measured:
# Test in all cases: glycan array binding signal (z-score within array); higher = stronger binding
# Details in all cases: glycan notation: IUPAC condensed, linker removed
# [1] = target: Gal(b1-4)GlcNAc(b1-3)Gal(b1-4)GlcNAc(b1-3)Gal(b1-4)GlcNAc(b1-3)Gal(b1-4)GlcNAc(b1-3)Gal(b1-4)GlcNAc(b1-2)Man(a1-3)[Gal(b1-4)GlcNAc(b1-3)Gal(b1-4)GlcNAc(b1-3)Gal(b1-4)GlcNAc(b1-3)Gal(b1-4)GlcNAc(b1-3)Gal(b1-4)GlcNAc(b1-2)Man(a1-6)]Man(b1-4)GlcNAc(b1-4)GlcNAc
# In short: (§1)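 Glycan array data were curated from 3228 arrays in the Consortium for Functional Glycomics database and kept only where the protein sequence was available. Glycan names were converted to IUPAC-condensed notation, and columns mapping to the same glycan were averaged. The binding signal is a within-array Z-score, averaged across arrays of the same protein sequence at different concentrations or buffers and across linkers. Negative Z-scores can be read as non-binding.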
# [2] = target: Gal(b1-4)GlcNAc(b1-3)Gal(b1-4)GlcNAc(b1-3)Gal(b1-4)GlcNAc(b1-3)Gal(b1-4)GlcNAc(b1-3)Gal(b1-4)GlcNAc(b1-2)[Gal(b1-4)GlcNAc(b1-3)Gal(b1-4)GlcNAc(b1-3)Gal(b1-4)GlcNAc(b1-3)Gal(b1-4)GlcNAc(b1-3)Gal(b1-4)GlcNAc(b1-6)]Man(a1-6)[Gal(b1-4)GlcNAc(b1-3)Gal(b1-4)GlcNAc(b1-3)Gal(b1-4)GlcNAc(b1-3)Gal(b1-4)GlcNAc(b1-3)Gal(b1-4)GlcNAc(b1-2)Man(a1-3)]Man(b1-4)GlcNAc(b1-4)[Fuc(a1-6)]GlcNAc
# In short: as §1
# [3] = target: Gal(b1-4)GlcNAc(b1-3)Gal(b1-4)GlcNAc(b1-3)Gal(b1-4)GlcNAc(b1-3)Gal(b1-4)GlcNAc(b1-3)Gal(b1-4)GlcNAc(b1-3)Gal(b1-4)GlcNAc(b1-2)Man(a1-3)[Gal(b1-4)GlcNAc(b1-3)Gal(b1-4)GlcNAc(b1-3)Gal(b1-4)GlcNAc(b1-3)Gal(b1-4)GlcNAc(b1-3)Gal(b1-4)GlcNAc(b1-3)Gal(b1-4)GlcNAc(b1-2)Man(a1-6)]Man(b1-4)GlcNAc(b1-4)GlcNAc
# In short: as §1
# [4] = target: Gal(b1-4)GlcNAc(b1-3)[Gal(b1-4)GlcNAc(b1-6)]Gal(b1-4)GlcNAc
# In short: as §1
# Gal3S(b1-3)GlcNAc = target: Gal3S(b1-3)GlcNAc
# In short: as §1
# Gal3S4S(b1-4)GlcNAc = target: Gal3S4S(b1-4)GlcNAc
# In short: as §1
# Gal4S(b1-4)GlcNAc = target: Gal4S(b1-4)GlcNAc
# In short: as §1
# [5] = target: GalNAc(b1-4)GlcNAc(b1-3)GalNAc(b1-4)GlcNAc
# In short: as §1
# Glc(b1-4)Glc = target: Glc(b1-4)Glc
# In short: as §1
# Glc(b1-6)Glc = target: Glc(b1-6)Glc
# In short: as §1
# [6] = target: GlcNAc(a1-4)Gal(b1-4)GlcNAc(b1-3)Gal(b1-4)GlcNAc
# In short: as §1
# [7] = target: GlcNAc(a1-6)Gal(b1-4)GlcNAc
# In short: as §1
# [8] = target: GlcNAc(b1-2)[GlcNAc(b1-4)]Man(a1-3)[GlcNAc(b1-4)][GlcNAc(b1-2)Man(a1-6)]Man(b1-4)GlcNAc(b1-4)GlcNAc
# In short: as §1
# [9] = target: GlcNAc(b1-3)Gal(b1-4)GlcNAc(b1-3)Gal(b1-4)GlcNAc(b1-3)Gal(b1-4)GlcNAc(b1-2)Man(a1-3)[GlcNAc(b1-3)Gal(b1-4)GlcNAc(b1-3)Gal(b1-4)GlcNAc(b1-3)Gal(b1-4)GlcNAc(b1-2)Man(a1-6)]Man(b1-4)GlcNAc(b1-4)[Fuc(a1-6)]GlcNAc
# In short: as §1
# GlcNAc(b1-3)GalNAc = target: GlcNAc(b1-3)GalNAc
# In short: as §1
# [10] = target: GlcNAc(b1-6)Gal(b1-4)GlcNAc
# In short: as §1
# [11] = target: Neu5Ac(a2-3)Gal(b1-3)GalNAc6S
# In short: as §1
# [12] = target: Neu5Ac(a2-3)Gal(b1-4)GlcNAc(b1-3)Gal(b1-4)GlcNAc(b1-3)[Neu5Ac(a2-3)Gal(b1-4)GlcNAc(b1-3)Gal(b1-4)GlcNAc(b1-6)]GalNAc
# In short: as §1
# [13] = target: Neu5Ac(a2-3)Gal(b1-4)[Fuc(a1-3)]GlcNAc(b1-3)Gal
# In short: as §1
# [14] = target: Neu5Ac(a2-3)Gal(b1-4)[Fuc(a1-3)]GlcNAc(b1-3)Gal(b1-4)[Fuc(a1-3)]GlcNAc(b1-3)Gal(b1-4)[Fuc(a1-3)]GlcNAc
# In short: as §1
# [15] = target: Neu5Ac(a2-3)Gal(b1-4)[Fuc(a1-3)]GlcNAc(b1-3)GalNAc
# In short: as §1
# [16] = target: Neu5Ac(a2-3)[GalNAc(b1-4)]Gal(b1-4)Glc
# In short: as §1
# Neu5Ac(a2-6)Gal = target: Neu5Ac(a2-6)Gal
# In short: as §1
# Neu5Ac(a2-6)GalNAc = target: Neu5Ac(a2-6)GalNAc
# In short: as §1
# [17] = target: Neu5Ac(a2-6)GalNAc(b1-4)GlcNAc
# In short: as §1
# Neu5Ac(b2-6)GalNAc = target: Neu5Ac(b2-6)GalNAc
# In short: as §1
binder,measurement,setting,value
B1,glycan array binding signal (z-score),[1],3.35
same,glycan array binding signal (z-score),[2],5.32
same,glycan array binding signal (z-score),[3],2.02
same,glycan array binding signal (z-score),[4],3.6
same,glycan array binding signal (z-score),Gal3S(b1-3)GlcNAc,-0.33
same,glycan array binding signal (z-score),Gal3S4S(b1-4)GlcNAc,-0.359
same,glycan array binding signal (z-score),Gal4S(b1-4)GlcNAc,-0.487
same,glycan array binding signal (z-score),[5],3.31
same,glycan array binding signal (z-score),Glc(b1-4)Glc,-0.25
same,glycan array binding signal (z-score),Glc(b1-6)Glc,-0.304
same,glycan array binding signal (z-score),[6],-0.028
same,glycan array binding signal (z-score),[7],-0.358
same,glycan array binding signal (z-score),[8],-0.235
same,glycan array binding signal (z-score),[9],0.001
same,glycan array binding signal (z-score),GlcNAc(b1-3)GalNAc,-0.196
same,glycan array binding signal (z-score),[10],-0.23
same,glycan array binding signal (z-score),[11],-0.378
same,glycan array binding signal (z-score),[12],-0.038
same,glycan array binding signal (z-score),[13],-0.424
same,glycan array binding signal (z-score),[14],-0.241
same,glycan array binding signal (z-score),[15],-0.17
same,glycan array binding signal (z-score),[16],-0.505
same,glycan array binding signal (z-score),Neu5Ac(a2-6)Gal,-0.186
same,glycan array binding signal (z-score),Neu5Ac(a2-6)GalNAc,-0.481
same,glycan array binding signal (z-score),[17],-0.3
same,glycan array binding signal (z-score),Neu5Ac(b2-6)GalNAc,-0.388
